“And” between values parts separate entries of the source, which are not always exact repeats. Equal entries are not always repeated. Results filed as inconclusive are left out. A structure can be active in one record and inactive in another. The source made the active and inactive calls. Calls come from the whole dose curve; as a rule, active = well fitted curve in the direction sought with a large enough effect; inconclusive = small, poorly fitted or top-dose-only effect, or another doubt; inactive = no such curve, though single readings can be large; an effect the other way counts as inactive or inconclusive.

Test [1] can be described thus: Viability qHTS for spleen associated tyrosine kinase inhibitor (SYKi) naive MV4-11 cells (AID 1963823). Note: nearly all actives have a fitted effect of over 40% in size. Note: potency is the fitted concentration of half-maximal effect. In outline: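 Luminescence from CellTiter-Glo, developed 10 min at room temperature, gave viability of MV4-11 cells never exposed to SYK inhibitor. Cells (500/well) had been incubated with compounds for 72 hr under standard culture conditions.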
The nature of test [2]: Viability qHTS for spleen associated tyrosine kinase inhibitor (SYKi) drug resistant MV4-11 cells (AID 1963824). Note: nearly all actives have a fitted effect of over 35% in size. Note: potency is the fitted concentration of half-maximal effect. In outline:
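SYK inhibitor-resistant MV4-11 AML cells, 500 per well, added to predispensed compounds and incubated 72 hr at 37 C, 5% CO2. Viability measured by CellTiter-Glo luminescence after 10 min at room temperature.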
For orientation: In qHTS, concentration-response curves come from the screen itself.

Test [3] in a line: Quantitative highthroughput screen to assess conditional lethalithy of NOMO1 cells grown in RPMI1640 with dialyzed fetal bovine serum (RPMI+ds) (AID 1963877).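 For Viability: series mostly up to about 46 µM; 100% = DMSO control wells and 0% = empty wells.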 Note: nearly all actives have a fitted effect of over 30% in size. Note: potency is the fitted concentration of half-maximal effect. In outline:
(§1)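 Each medium arm—HPLM with 10% dialyzed FBS, or RPMI1640 with 5 mM glucose and 10% untreated or dialyzed FBS—was screened against an 11-point, 3-fold compound titration for 48 h at 37 °C, with CellTiter-Glo luminescence as endpoint.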

Test [4] can be described thus: Quantitative highthroughput screen to assess conditional lethalithy of NOMO1 cells grown in Human Plasma-Like Medium with dialyzed fetal bovine serum (HPLM+ds) (AID 1963878).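 For Viability: 100% = DMSO wells and 0% = empty wells on each plate.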 Note: nearly all actives have a fitted effect of over 35% in size. Note: potency is the fitted concentration of half-maximal effect. In a few lines: as §1
Test [5] can be described thus: Quantitative highthroughput screen to assess conditional lethalithy of P12 Ichikawa cells grown in Human Plasma-Like Medium with dialyzed fetal bovine serum (HPLM+ds) (AID 1963879). For Viability: series mostly up to about 46 µM. Note: nearly all actives have a fitted effect of over 35% in size. Note: potency is the fitted concentration of half-maximal effect. As to conditions: Potency: viability. In a few lines:
as §1

The nature of test [6]: Quantitative highthroughput screen to assess conditional lethalithy of SEM cells grown in Human Plasma-Like Medium with dialyzed fetal bovine serum (HPLM+ds) (AID 1963882). For Viability: series mostly up to about 46 µM. Note: nearly all actives have a fitted effect of over 35% in size. Note: potency is the fitted concentration of half-maximal effect. In outline:
as §1

A short description of test [7]: Quantitative highthroughput screen to assess conditional lethalithy of SEM cells grown in RPMI1640 with unreated serum (RPMI+s) (AID 1963883).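 For Viability: 100% = DMSO wells and 0% = empty wells without cells.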 Note: nearly all actives have a fitted effect of over 35% in size. Note: potency is the fitted concentration of half-maximal effect. In outline: as §1
A short description of test [8]: Quantitative highthroughput screen to assess conditional lethalithy of SEM cells grown in RPMI1640 with dialyzed fetal bovine serum (RPMI+ds) (AID 1963884).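 For Viability: series mostly up to about 46 µM; 100% = DMSO control wells and 0% = empty wells without cells.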 Note: nearly all actives have a fitted effect of over 35% in size. Note: potency is the fitted concentration of half-maximal effect. In outline: as §1
Test [9] is described as follows: Cellular viability qHTS for adrenocortical cancer (ACC) cell line SW-13 (AID 1963989).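 For activity (max response): cells grown in serum-free medium with ITS supplement; % is set by controls: 0 for no effect and ±100 for the full control effect.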 Note: nearly all actives have a fitted effect of over 65% in size. Note: potency is the fitted concentration of half-maximal effect. Particulars: SW-13 ACC cells viability, CellTiter-Glo, 48 h; activity (max response): stronger effect = lower value. In a few lines:
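Luminescent ATP read-out (CellTiter-Glo, 20 min at room temperature) measured metabolically competent SW-13 cells after 48 h compound treatment. Final concentrations spanned up to 46 uM; bortezomib served as positive control.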

The nature of test [10]: Cellular viability qHTS for adrenocortical cancer (ACC) cell line NCI-H295R (AID 1963990). Note: nearly all actives have a fitted effect of over 60% in size. Note: potency is the fitted concentration of half-maximal effect. In outline: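 IC50 and maximal efficacy derive from four-parameter logistic modelling of titration curves, with reads scaled between DMSO-only wells (0%) and doxorubicin hydrochloride (100% inhibition). Compounds spanned up to 46 uM over 48 h.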
Test [11] is described as follows: Quantitative highthroughput screen to assess conditional lethalithy of P12 Ichikawa cells grown in RPMI1640 with dialyzed fetal bovine serum (RPMI+ds) (AID 1963880).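 For Viability: 100% = DMSO wells and 0% = empty wells on each plate.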 Note: nearly all actives have a fitted effect of over 35% in size. Note: potency is the fitted concentration of half-maximal effect. Particulars: Potency: P12-Ichikawa viability. In a few lines: as §1
A short description of test [12]: Quantitative highthroughput screen to assess conditional lethalithy of P12 Ichikawa cells grown in RPMI1640 with untreated serum (RPMI+s) (AID 1963881).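 For Viability: series mostly up to about 46 µM; 100% = DMSO wells and 0% = empty wells without cells.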 Note: nearly all actives have a fitted effect of over 35% in size. Note: potency is the fitted concentration of half-maximal effect. As to conditions: Potency: viability. In a few lines: as §1
The nature of test [13]: Quantitative highthroughput screen to assess conditional lethalithy of NOMO1 cells grown in RPMI1640 with untreated serum (RPMI+s) (AID 1963876). In outline: as §1

With `O=C(CCCCCCNC(=O)c1cnc(N(c2ccccc2)c2ccccc2)nc1)NO`, the Potency in test [1] is 2950 nM (active); in test [2] it was 2.35 µM (active); in test [3], 16.6 µM (active); in test [4] it was 14.8 µM (active); in test [5], 6.62 µM (active); in test [6], 7.43 µM (active). Further, the Potency in test [7] was 5.9 µM (active); in test [8], 7.43 µM (active); in test [9], 15.8 µM (active); in [10] it was 14.1 µM (active).
Regarding `COc1cc2c(Nc3ccc(Cl)c(Cl)c3F)ncnc2cc1OCC1C[C@@H]2CN(C)C[C@@H]2C1` (stereo not given in full), the Potency in test [1] is 1860 nM (active); in [2], 2.31 µM (active) and 2.95 µM (active); in test [3], 23.4 µM (active); in test [4] it was 13.2 µM (active); in test [5], 20.9 µM (active); in [11] it was 23.4 µM (active). Moreover, the Potency was 14.8 µM (active) in test [6]; 20.9 µM (active) in test [7]; 20.9 µM (active) in [8]; 2 µM (active) in [9]; 7.94 µM (active) and 8.91 µM (active) in test [10].
With `CN(C)c1ccc(C(=C2C=CC(=[N+](C)C)C=C2)c2ccc(N(C)C)cc2)cc1`, the Potency in [1] is 332 nM (active); in test [2], 0.372 µM (active); in [3] it was 0.132 µM (active); in test [4], 0.118 µM (active); in test [5], 0.264 µM (active); in [12], 0.118 µM (active). Further, the Potency in test [7] was 0.105 µM (active); in test [9], 651 nM (active) and 1.58 µM (active); in test [10], 920 nM (active) and 2.82 µM (active).
As for `CC(C)C(=O)Nc1ncc(-c2cc(C(F)F)nn2-c2c(Cl)cccc2Cl)s1`, the Potency in test [1] was 18600 nM (active); in test [2] it was 13 µM (active); in [10], 22.4 µM (active). Besides, the Potency result in test [13] is “inactive”.
Turning to `CCn1nnc2c(N3CCOCC3)nc(-c3ccc(NC(=O)Nc4ccc(C(=O)N5CCN(C)CC5)cc4)cc3)nc21`, the Potency in test [1] was 20.6 nM (active) and 46.8 nM (active); in test [2], 29.1 nM (active) and 46.8 nM (active). The Potency result in test [13] and in test [10] was “inactive” each time.
On to `CCC(C(=O)O)C1CCC(C)C(C(C)C(O)C(C)C(=O)C(CC)C2OC3(C=CC(O)[C@@]4(CC[C@](C)(C5CC[C@@](O)(CC)C(C)O5)O4)O3)C(C)CC2C)O1` (stereo not given in full), for which the Potency in test [1] was 332 nM (active); in test [2], 0.417 µM (active); in test [3], 1.18 µM (active); in test [7], 1.66 µM (active); in test [9], 2.82 µM (active); in test [10], 0.708 µM (active).
Take `CCOC(=O)[C@@H](N)CCC(=O)N[C@@H](CSCc1ccccc1)C(=O)N[C@@H](C(=O)OCC)c1ccccc1`: the figures for the Potency in [1] and in test [2] were 5900 nM (active) and 5.9 µM (active), respectively. The Potency entry in test [3], in test [5], in [11], in test [12], in test [6] and in test [8] was “inactive” each time. In addition, the activity (max response) in test [9] was -10.6% (inactive).
`NS(=O)(=O)c1ccc(Nc2nc(OCC3CCCCC3)c3[nH]cnc3n2)cc1`: the Potency was 580 nM (active) in test [1]; 0.651 µM (active) in [2]; 0.59 µM (active) in test [3]; 0.0469 µM (active) in [5]; 0.296 µM (active) in test [11]; 0.469 µM (active) in test [6]. For the same compound, the figures for the Potency in [7], in test [8] and in [9] were 0.296 µM (active), 0.469 µM (active) and 22.4 µM (active), respectively.
Turning to `OCCNC1CCCc2c1[nH]c1ccc(-c3ccccc3)cc21` (stereo not given), the Potency in test [1] is 8330 nM (active); in [2], 8.33 µM (active); in test [4], 23.5 µM (active); in test [5], 20.9 µM (active); in test [12], 18.7 µM (active); in test [7], 16.6 µM (active). Further, in test [9], the Potency is 15.8 µM (active).
As for `CNC(=O)c1cc(Oc2ccc(NC(=O)Nc3ccc(Cl)c(C(F)(F)F)c3)cc2)ccn1`, the Potency in test [1] is 21.1 nM (active); in test [2], 23.5 nM (active) and 59.6 nM (active) and 13 nM (active); in test [3], 18.7 µM (active); in [10] it was 11.2 µM (active) and 10.3 µM (active).
On to `Cn1c(=O)n(-c2ccc(C(C)(C)C#N)cc2)c2c3cc(-c4cnc5ccccc5c4)ccc3ncc21`, for which the Potency was 27 nM (active) in test [1]; 164 nM (active) and 60.5 nM (active) in [2]; 0.296 µM (active) in [3]; 1.05 µM (active) in test [5]; 1.66 µM (active) in test [11]; 2.09 µM (active) in [12]. Besides, the Potency is 0.235 µM (active) in test [6], 0.166 µM (active) in [7], 0.372 µM (active) in [8] and 0.0751 µM (active) in test [10].
With `CC(C)C[C@@H](C(=O)N[C@H](C(=O)OC1CCCC1)c1ccccc1)[C@H](O)C(=O)NO`, the Potency in test [1] is 372 nM (active); in test [2], 0.0742 µM (active); in [3], 23.5 µM (active); in test [5], 20.9 µM (active); in test [10] it was 25.1 µM (active).
In the case of `CC(C)c1cc(C(=O)N2Cc3ccc(CN4CCN(C)CC4)cc3C2)c(O)cc1O`, the Potency in test [1] is 33.2 nM (active); in test [2] it was 41.1 nM (active) and 52.5 nM (active); in [3], 0.662 µM (active); in test [9], 0.398 µM (active); in test [10] it was 0.631 µM (active).
For `COc1cc(CCc2cc(NC(=O)c3ccc(N4C[C@@H](C)N[C@@H](C)C4)cc3)n[nH]2)cc(OC)c1`, the Potency was 1180 nM (active) in test [1]; 1.64 µM (active) in test [2]; 18.7 µM (active) in [3]; 20.9 µM (active) in test [5]; 5.26 µM (active) in [6]; 4.69 µM (active) in test [7]. Besides, the Potency is 28.2 µM (active) in test [9] and 17.8 µM (active) in test [10].
For the compound `Cc1nn(C)c(COc2ccc(N3CCN(S(=O)(=O)N(C)C)CC3)cc2)c1-c1cccc2c(CCCOc3cccc4ccccc34)c(C(=O)O)n(CCN3CCOCC3)c12`, the Potency was 7.42 µM (active) and inactive in test [1]; 6.61 µM (active) and inactive in test [2]. For the same compound, the Potency result in test [3] and in test [10] was “inactive” in each case. The activity (max response) in [9] is -16.3% (inactive).
As to `CC1(C)O[C@H]2CC(=O)OC[C@]23[C@H]2CC[C@@]4(C)[C@H](c5ccoc5)OC(=O)[C@H]5O[C@]54[C@]2(C)C(=O)C[C@@H]13`, the Potency result in test [1], in [2], in [3], in test [5], in test [11] and in test [12] was “inactive” in each case. Besides, the Potency entry in test [6], in [7], in test [8] and in test [10] was “inactive” each time. In [9], the activity (max response) is 7.85% (inactive).
Consider `Fc1ccc(Cl)cc1-c1nc(Nc2ccncc2)c2nccnc2n1`, for which the Potency result in test [1] is “inactive and 18.6 µM (active)”. Further, the Potency result in test [2], in [3], in [5], in test [11], in [6] and in test [8] was “inactive” throughout. Besides, the Potency entry in [10] was “inactive”. The activity (max response) in test [9] is -19.5% (inactive).
On to `COc1ccc(C(=O)CC(=O)c2ccc(C(C)(C)C)cc2)cc1`, for which the Potency result in test [1] was “inactive and 14.8 µM (active)”; in test [2], “inactive and 16.6 µM (active)”. Moreover, the Potency entry in test [4], in [5], in test [11], in test [12], in test [8] and in [10] was “inactive” throughout. Further, the activity (max response) in test [9] is 8.41% (inactive) and -10.7% (inactive).
